# Data from PubChem BioAssay (NCATS).
# Records with an inconclusive call do not appear. Calls of active or inactive are those of the source. Calls come from the whole dose curve; as a rule, active = well fitted inhibition curve with a large enough effect; inconclusive = small, poorly fitted or top-dose-only effect; inactive = flat fitted curve, though single readings scatter.
# Test system: DFO2036
# Test: qHTS profiling for inhibitors of Plasmodium falciparum proliferation (AID 504749); note: nearly all actives have a fitted effect of over 60% in size;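 for activity, negative = inhibition: 0% = DMSO vehicle and full inhibition = artemisinin control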
# Details: P. falciparum in erythrocytes, SYBR Green DNA, 72 h; series mostly up to 12.8 µM; activity, negative = inhibition: at the top concentration
# Text: NIH National Institute of Allergy and Infectious Diseases [NIAID] NIH Chemical Genomics Center [NCGC] MLPCN Grant: None Assay Provider: Xinzhuan Su, NIAID NCGC Assay Overview: Plasmodium falciparum is a virulent malarial parasite that kills 1-2 million people worldwide each year. Transmitted by mosquitoes, the sporozoite form of the parasite enters the blood stream to infect hepatocytes, where they become merozoites that infect red blood cells (erythrocytes). Within erythrocytes, merozoites begin a […] cycle of growth and division, after which the parasite is released to infect new red blood cells. Gametocytes, which form within erythrocytes as well, circulate in the bloodstream and are ingested by the mosquito, thereby completing the life cycle. To profile malarial isolates for differential chemical responses and to identify inhibitors of malarial growth, an assay that measures P. falciparum growth and replication within erythrocytes was employed. This assay uses a DNA binding fluorescent dye (SYBR Green) to detect parasite DNA following cell lysis. Because mature erythrocytes lack DNA, only Plasmodium-derived DNA is detected.
# NCGC Assay Protocol Summary: The SYBR Green viability assay was adapted from a method described previously (Plouffe et al., 2008). For screening 3 ul culture medium was dispensed into 1536 well black clear bottom plates (Aurora Biotechnologies) using a Multidrop Combi (Thermo Fisher Scientific Inc.), 23 nL compounds in DMSO were added by a pin tool (Kalypsys), and 5 ul of erythrocytes infected with P. falciparum (0.3% parasitemia, 2.5% hematocrit final concentration) were added. The plates were incubated at 37 C in a humidified incubator in 5% CO2 for 72 h, and 2 ul lysis buffer (20 mM Tris HCl, 10 mM EDTA, 0.16% saponin, 1.6% triton X, 10X SYBR Green I supplied as 10,000X […] by Invitrogen) was added to each well. The plates were mixed for 25 sec with gentle shaking and incubated overnight at room temperature in the dark. The following morning, fluorescence intensity at 485(14) nm excitation and 535(25) nm emission wavelengths was measured on an EnVision (Perkin Elmer) plate reader. Plate reads were normalized relative to the control inhibitor (0.29 uM artemisinin) and vehicle (DMSO) wells present on each plate and then corrected by an algorithm using vehicle-only control plates at the beginning and end of the compound plate stack.
# Potency is the fitted concentration of half-maximal effect.
SMILES,"activity, negative = inhibition",Potency
CC1(C)OC2CO[C@]3(COS(N)(=O)=O)OC(C)(C)OC3C2O1 (stereo not given in full),7.42% [at 28.7 µM] (inactive),–
CO[C@]12C(COC(N)=O)C3=C(C(=O)C(C)=C(N)C3=O)N1CC1NC12 (stereo not given in full),–,316 nM (active)
C[C@@]12CCC(=O)C=C1C=CC1C2CC[C@]2(C)C1CC[C@@]21CCC(=O)O1 (stereo not given in full),-14.3% [at 28.7 µM] (inactive),–
Cc1ccsc1/C=C\C1=NCCCN1C,11.4% (inactive),–
O=C(O)[C@@H]1CCCN1,4.08% [at 28.7 µM] (inactive),–
C#C[C@]1(O)CC[C@@H]2[C@H]3CCC4=CCCC[C@@H]4[C@@H]3CC[C@@]21C,-0.875% (inactive),–
C1CCN2C[C@@H]3C[C@@H](CN4CCCC[C@H]34)[C@H]2C1,-4% (inactive),–
Cc1ccc2c(c1)c1c3n2CCN[C@H]3CCC1,-12.5% [at 28.7 µM] (inactive),–
CC1(C)OC2CC(=O)OC[C@@]23C1CC(=O)[C@]1(C)C3CC[C@@]2(C)C(c3ccoc3)OC(=O)C3O[C@@]321 (stereo not given in full),2.57% [at 28.7 µM] (inactive),–
O=C(OC[C@@H](O)CO)c1ccccc1Nc1ccnc2cc(Cl)ccc12,-1.77% (inactive),–
CCN(CC)CCOC(=O)[C@@H](Cc1cccc2ccccc12)C[C@@H]1CCCO1,3.95% (inactive),–
CN1CCN([C@@H](c2ccccc2)c2ccc(Cl)cc2)CC1,-11.5% (inactive),–
OCC1OC([S-])[C@H](O)C(O)C1O.[Au+] (stereo not given in full),-0.5% [at 28.7 µM] (inactive),–
CCOC(=O)C1=CC(OC(CC)CC)C(NC(C)=O)C(N)C1 (stereo not given),1.54% [at 28.7 µM] (inactive),–
O=C(N/N=C\c1ccc([N+](=O)[O-])o1)c1ccc(O)cc1,–,2820 nM (active)
COc1cc2nc(N3CCN(C(=O)[C@@H]4CCCO4)CC3)nc(N)c2cc1OC,11.5% [at 28.7 µM] (inactive),–
CC(C)(C)NC[C@H](O)COc1cccc2c1C[C@@H](O)[C@@H](O)C2,3.75% (inactive),–
CC(=O)[C@]1(O)CCC2C3C=C(Cl)C4=CC(=O)C5CC5[C@@]4(C)C3CC[C@]21C (stereo not given in full),-5.01% [at 28.7 µM] (inactive),–
C[C@@]12CC[C@H]3[C@@H](CCC4=CC(=O)CC[C@]43C)[C@H]1CC[C@H]2C(=O)CO,-3.2% (inactive),–
COc1ccccc1OC[C@H](O)CO,7.94% (inactive),–

SMILES,"activity, negative = inhibition",Potency
C[C@@H]1O[C@H](O[C@@H]2\C=C/C=C\C=C/C=C\C[C@H](C)OC(=O)/C=C\[C@H]3O[C@@H]3C[C@H](O)C[C@]3(O)C[C@@H](O)[C@@H](C(=O)O)[C@H](C2)O3)[C@@H](O)[C@H](N)[C@@H]1O (stereo in doubt),-0.926% [at 28.7 µM] (inactive),–
O=C(Nc1ccccc1)OC[C@H](CN1CCCCC1)OC(=O)Nc1ccccc1,7.42% (inactive),–
Cn1nnnc1SCC1=C(C(=O)O)N2C(=O)[C@@H](NC(=O)[C@@H](O)c3ccccc3)[C@@H]2SC1,8.41% (inactive),–
COC(=O)C1=C(C)NC(C)=C(C(=O)OC(C)C)[C@H]1c1cccc2nonc12,-23.5% (inactive),–
CC[C@](C)(CN(C)C)OC(=O)c1ccccc1,-2.08% (inactive),–
O=C(NC[C@@H](O)CO)c1c(I)c(C(=O)NC[C@@H](O)CO)c(I)c(N(CCO)C(=O)CO)c1I,1.11% (inactive),–
CC1(C)[C@@H](OC(=O)CCC(=O)O)CC[C@@]2(C)[C@H]1CC[C@@]1(C)[C@H]2C(=O)C=C2[C@H]3C[C@](C)(C(=O)O)CC[C@]3(C)CC[C@@]21C,14.5% (inactive),–
CC(=O)OCC(=O)[C@@]1(O)[C@H](C)C[C@@H]2[C@H]3CCC4=CC(=O)C=C[C@]4(C)[C@]3(F)[C@@H](O)C[C@@]21C,-1.94% (inactive),–
CC(=O)C[C@H](c1ccc([N+](=O)[O-])cc1)c1c(O)c2ccccc2oc1=O,7.46% (inactive),–
COc1ccc2c(c1)N(C[C@@H](C)CN(C)C)c1ccccc1S2,-0.393% (inactive),–
OCC1O[C@H](OC2C(CO)O[C@@](O)(CO)C2O)C(O)C(O)C1O (stereo not given in full),3.34% [at 28.7 µM] (inactive),–
CCCCC[C@H](O)/C=C\[C@H]1[C@H](C/C=C\CCCC(=O)O)[C@@H](O)C[C@H]1O (tested in a mixture with another compound),11% (inactive),–
NCc1ccccc1CC(=O)N[C@@H]1C(=O)N2C(C(=O)O)=C(CSc3nnnn3CC(=O)O)CS[C@@H]12,-0.31% (inactive),–
COc1c(O[C@H]2O[C@@H](CO)[C@@H](O)[C@@H](O)[C@@H]2O)cc2c(c1OC)-c1ccc(SC)c(=O)cc1[C@H](NC(C)=O)CC2,7.91% (inactive),–
Cc1cccc(CN2CCN([C@@H](c3ccccc3)c3ccc(Cl)cc3)CC2)c1,-26.8% (inactive),–
CC(C)C1CCC(C(=O)NC(Cc2ccccc2)C(=O)O)CC1 (stereo not given),4.41% [at 28.7 µM] (inactive),–
CC1(C)O[C@@H]2C[C@H]3[C@H]4C[C@H](F)C5=CC(=O)CC[C@]5(C)[C@@H]4[C@H](O)C[C@]3(C)[C@]2(C(=O)CO)O1,5.54% (inactive),–
COc1ccc2cc(C(C)CO)ccc2c1 (stereo not given),13.2% [at 28.7 µM] (inactive),–
CC[C@H](Cc1c(I)cc(I)c(N)c1I)C(=O)O,-4.05% (inactive),–
C[C@@]12C=CC(=O)C=C1CCC1C3CC(O)[C@@](O)(C(=O)CO)[C@]3(C)CC(O)[C@]12F (stereo not given in full),1.32% [at 28.7 µM] (inactive),–
